# PubChem BioAssay (NCATS)
# Unmarked numbers belong to inactive results. Records with an inconclusive call do not appear. Entries that show only a call come without a potency. The source made the active and inactive calls. Unless noted, calls follow the shape of the dose curve; as a rule, active = well fitted curve in the direction sought with a large enough effect; inconclusive = small, poorly fitted or top-dose-only effect, or another doubt; inactive = no such curve, though single readings can be large; an effect the other way counts as inactive or inconclusive.
# Experiments:
# [1] = AP1 Signaling Pathway (AID 357; active = well fitted curve in either direction with a large enough effect, not every such curve was filed as active;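 also: ME-180 reporter cells stimulated with EGF at its EC50 level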); conditions: ME-180 (cervical carcinoma) AP-1-bla reporter, EGF-induced, beta-lactamase ratio, 5 h; at 7.69 µM (top of the series) unless noted
# Summary of the method: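 A ratiometric CCF4 readout (405 nm excitation; 460 and 530 nm emission) quantified AP-1-driven beta-lactamase in ME-180 cells after 5 h with compound and EC50 EGF; AC50 values were derived for activators and inhibitors.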
# [2] = biological target: Cytochrome P450 1A2 (Homo sapiens) (UniProt P05177); experiment: p450-cyp1a2 (AID 410; calls by dose curve; also: potency is read from the fitted curve at half-maximal effect)
# Cytochrome P450 1A2 (Homo sapiens), sequence (P05177 whole entry, looked up): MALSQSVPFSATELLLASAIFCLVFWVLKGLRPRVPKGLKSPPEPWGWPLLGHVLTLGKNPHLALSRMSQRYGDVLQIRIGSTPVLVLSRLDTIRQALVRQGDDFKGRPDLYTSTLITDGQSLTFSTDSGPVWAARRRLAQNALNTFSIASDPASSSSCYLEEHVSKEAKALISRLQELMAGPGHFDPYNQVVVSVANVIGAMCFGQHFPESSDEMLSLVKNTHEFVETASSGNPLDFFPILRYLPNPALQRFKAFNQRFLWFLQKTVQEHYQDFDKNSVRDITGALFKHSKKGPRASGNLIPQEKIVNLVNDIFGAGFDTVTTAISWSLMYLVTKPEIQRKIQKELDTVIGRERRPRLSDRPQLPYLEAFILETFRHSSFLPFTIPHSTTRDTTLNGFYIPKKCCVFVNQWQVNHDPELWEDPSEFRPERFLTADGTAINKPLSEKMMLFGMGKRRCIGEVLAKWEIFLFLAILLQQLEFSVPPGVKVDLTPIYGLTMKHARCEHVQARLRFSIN
# Summary of the method: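 Luminescent readout of luciferin formed from Luciferin-ME by human CYP1A2; data normalized against complete inhibition by 57 uM furafylline. Enzyme 20nM, substrate 100uM at Km, 100mM KPO4 buffer, 60 min reaction at room temperature.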
# [3] = biological target: Glucocorticoid receptor (Homo sapiens) (UniProt P04150); experiment: GR-GFP Redistribution (AID 450;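 active = compounds whose dose series gives a full or clear partial fitted curve of increased nuclear translocation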; also: potency is read from the fitted curve at half-maximal effect); conditions: U2OS GR-GFP nuclear translocation, laser cytometry, 2 h
# Glucocorticoid receptor (Homo sapiens), sequence (P04150 whole entry, looked up, the tested form may be a part): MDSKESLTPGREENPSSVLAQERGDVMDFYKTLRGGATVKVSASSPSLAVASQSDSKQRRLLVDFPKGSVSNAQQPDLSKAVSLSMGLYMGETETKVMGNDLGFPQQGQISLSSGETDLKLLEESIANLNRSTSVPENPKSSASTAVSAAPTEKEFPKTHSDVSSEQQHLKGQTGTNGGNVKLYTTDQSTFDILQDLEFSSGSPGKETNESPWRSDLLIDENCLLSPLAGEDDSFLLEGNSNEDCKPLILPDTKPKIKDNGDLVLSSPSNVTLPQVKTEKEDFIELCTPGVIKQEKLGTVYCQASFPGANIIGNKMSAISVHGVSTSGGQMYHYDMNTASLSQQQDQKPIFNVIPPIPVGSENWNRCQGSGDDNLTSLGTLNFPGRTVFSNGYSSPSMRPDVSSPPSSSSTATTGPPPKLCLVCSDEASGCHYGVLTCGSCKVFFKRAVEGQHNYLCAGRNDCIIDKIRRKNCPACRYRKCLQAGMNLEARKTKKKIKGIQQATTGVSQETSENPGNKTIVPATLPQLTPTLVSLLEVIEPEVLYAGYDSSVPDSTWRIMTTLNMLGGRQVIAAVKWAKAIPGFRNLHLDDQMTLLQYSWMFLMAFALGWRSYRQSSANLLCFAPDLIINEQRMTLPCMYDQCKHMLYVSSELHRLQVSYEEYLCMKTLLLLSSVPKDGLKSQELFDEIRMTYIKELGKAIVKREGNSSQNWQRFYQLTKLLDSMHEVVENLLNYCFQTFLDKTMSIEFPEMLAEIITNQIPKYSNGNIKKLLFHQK
# [4] = biological target: Glucocorticoid receptor (Homo sapiens) (UniProt P04150); experiment: GR-EFC Redistribution (AID 451; calls by dose curve; also: potency is read from the fitted curve at half-maximal effect); conditions: CHO-K1 GR-EFC translocation, beta-gal luminescence, 2 h
# Summary of the method: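 Translocation of GR-ED fusion to nuclear EA restores b-gal, read by luminescence after 1 h room-temperature detection. Engineered CHO-K1 biosensor cells, 1,000/well, exposed 2 h at 37 C to titrations up to 46 uM final.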
# [5] = biological target: Mitogen-activated protein kinase 10 (Mus musculus) (UniProt Q61831); experiment: JNK3 AlphaScreen Assay (AID 530; active = well fitted curve in either direction with a large enough effect, not every such curve was filed as active;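 also: kinase came from lysate of stimulated human HepG2 cells; signal reports phosphorylation of biotinylated GST-cJun 1-79 at Ser73 with 10 µM ATP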)
# Summary of the method: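 Compound titrations were preincubated 15 minutes at room temperature with substrate, antibody and pre-activated JNK3-containing HepG2 lysate. Reactions were started with 10 uM ATP and stopped with EDTA-containing bead buffer for AlphaScreen detection.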
# [6] = biological target: 3',5'-cyclic-AMP phosphodiesterase 4B (Homo sapiens) (UniProt Q07343); experiment: qHTS Assay for Inhibitors of PDE-IV (AID 607; active = well fitted activation curve with a large enough effect in the main read-out, with a control signal flat, not every such curve was filed as active)
# 3',5'-cyclic-AMP phosphodiesterase 4B (Homo sapiens), sequence (Q07343 whole entry, looked up): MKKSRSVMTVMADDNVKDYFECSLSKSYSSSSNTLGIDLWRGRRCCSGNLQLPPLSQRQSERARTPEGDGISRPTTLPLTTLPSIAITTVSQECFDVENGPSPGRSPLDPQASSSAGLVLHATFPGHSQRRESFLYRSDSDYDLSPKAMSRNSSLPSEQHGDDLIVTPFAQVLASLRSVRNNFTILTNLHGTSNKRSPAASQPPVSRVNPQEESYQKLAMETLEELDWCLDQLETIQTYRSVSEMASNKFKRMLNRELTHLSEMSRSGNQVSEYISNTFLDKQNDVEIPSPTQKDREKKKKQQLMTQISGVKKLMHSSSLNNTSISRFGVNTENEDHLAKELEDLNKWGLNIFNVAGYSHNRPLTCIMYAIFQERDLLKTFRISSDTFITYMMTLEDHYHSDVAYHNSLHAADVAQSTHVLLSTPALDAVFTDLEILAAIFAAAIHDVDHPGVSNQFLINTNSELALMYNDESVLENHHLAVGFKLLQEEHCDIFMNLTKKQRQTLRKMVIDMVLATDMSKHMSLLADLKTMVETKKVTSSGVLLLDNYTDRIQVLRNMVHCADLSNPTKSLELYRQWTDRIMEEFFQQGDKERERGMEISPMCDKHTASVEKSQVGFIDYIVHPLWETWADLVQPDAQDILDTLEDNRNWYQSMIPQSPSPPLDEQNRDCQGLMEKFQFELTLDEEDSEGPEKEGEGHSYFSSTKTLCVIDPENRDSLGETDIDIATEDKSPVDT
# Summary of the method: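 The readout is membrane depolarisation from a cAMP-sensing CNG channel, detected with a potential dye at ex 535/em 590. Cells were HEK293-derived (endogenous PDE-IV) at 1000 cells/well, titrated up to 22.9 uM final.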
# [7] = biological target: Cytochrome P450 2C9 (Homo sapiens) (UniProt P11712); experiment: qHTS Assay for Inhibitors and Substrates of Cytochrome P450 2C9 (AID 883); also: potency is read from the fitted curve at half-maximal effect; nearly all actives have a fitted effect of over 60% in size
# Summary of the method: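 Luminescent read-out of deoxyluciferin hydroxylation, normalized to 57uM sulphaphenazole (AC100). Reaction: 10nM enzyme, 100uM Luciferin-H (equal to KM), 25mM KPO4, 10 min compound preincubation, then 60 min with NADPH regeneration, both at 37C.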
# [8] = biological target: Cytochrome P450 3A4 (Homo sapiens) (UniProt P08684); experiment: qHTS Assay for Inhibitors and Substrates of Cytochrome P450 3A4 (AID 884); also: potency is read from the fitted curve at half-maximal effect; nearly all actives have a fitted effect of over 50% in size
# Cytochrome P450 3A4 (Homo sapiens), sequence (P08684 whole entry, looked up): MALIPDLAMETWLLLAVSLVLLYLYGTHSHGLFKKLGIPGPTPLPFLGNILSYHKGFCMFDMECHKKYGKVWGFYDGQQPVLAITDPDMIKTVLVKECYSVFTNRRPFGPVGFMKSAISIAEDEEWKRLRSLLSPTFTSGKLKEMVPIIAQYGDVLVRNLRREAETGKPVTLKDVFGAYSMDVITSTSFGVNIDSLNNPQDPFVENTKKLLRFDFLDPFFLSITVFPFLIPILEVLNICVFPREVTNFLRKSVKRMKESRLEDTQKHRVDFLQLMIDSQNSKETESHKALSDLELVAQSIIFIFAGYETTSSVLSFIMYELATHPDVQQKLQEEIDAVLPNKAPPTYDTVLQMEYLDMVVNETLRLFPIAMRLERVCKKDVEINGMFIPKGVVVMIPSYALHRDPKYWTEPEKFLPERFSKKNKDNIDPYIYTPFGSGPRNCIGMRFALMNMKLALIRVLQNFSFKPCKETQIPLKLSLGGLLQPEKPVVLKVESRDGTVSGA
# Summary of the method: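 20 nM human CYP3A4 with 25 uM Luciferin-PPXE (at KM) in 200 mM KPO4, preincubated 10 min with compound; NADPH regeneration started a 60 min RT reaction. Luciferin detected by luminescence, normalized to 57 uM ketoconazole as full inhibition.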
# [9] = biological target: Cytochrome P450 3A4 (Homo sapiens) (UniProt P08684); experiment: qHTS Assay for Activators of Cytochrome P450 3A4 (AID 885); also: nearly all actives have a fitted effect of over 65% in size
# Summary of the method: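 Steps: enzyme/substrate mix dispensed; compound added, 10 min RT; NADPH regeneration solution added, 60 min RT; luciferin detection buffer stops reaction; 20 min later luminescence measured.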
# [10] = biological target: Cytochrome P450 2C19 (Homo sapiens) (UniProt P33261); experiment: qHTS Assay for Inhibitors and Substrates of Cytochrome P450 2C19 (AID 899); also: potency is read from the fitted curve at half-maximal effect; nearly all actives have a fitted effect of over 60% in size
# Summary of the method: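 Luminescence readout of luciferin formed from 10uM Luciferin-H EGE (KM level) by 5 nM CYP2C19 in 50mM KPO4. 60 min NADPH-driven reaction at 37C after 10 min compound preincubation; data scaled to 57uM ketoconazole inhibition.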
# [11] = biological target: Rap guanine nucleotide exchange factor 3 (Homo sapiens) (UniProt O95398); experiment: Confirmatory qHTS for antagonist of cAMP-regulated guanine nucleotide exchange factor 3 (EPAC1) (AID 1645880); conditions: EPAC1 Rap1B-BODIPY-GDP exchange, fluorescence; activity, negative = inhibition: at 115 µM (top of the series); also: nearly all actives have a fitted effect of over 55% in size
# Rap guanine nucleotide exchange factor 3 (Homo sapiens), sequence (O95398 whole entry, looked up): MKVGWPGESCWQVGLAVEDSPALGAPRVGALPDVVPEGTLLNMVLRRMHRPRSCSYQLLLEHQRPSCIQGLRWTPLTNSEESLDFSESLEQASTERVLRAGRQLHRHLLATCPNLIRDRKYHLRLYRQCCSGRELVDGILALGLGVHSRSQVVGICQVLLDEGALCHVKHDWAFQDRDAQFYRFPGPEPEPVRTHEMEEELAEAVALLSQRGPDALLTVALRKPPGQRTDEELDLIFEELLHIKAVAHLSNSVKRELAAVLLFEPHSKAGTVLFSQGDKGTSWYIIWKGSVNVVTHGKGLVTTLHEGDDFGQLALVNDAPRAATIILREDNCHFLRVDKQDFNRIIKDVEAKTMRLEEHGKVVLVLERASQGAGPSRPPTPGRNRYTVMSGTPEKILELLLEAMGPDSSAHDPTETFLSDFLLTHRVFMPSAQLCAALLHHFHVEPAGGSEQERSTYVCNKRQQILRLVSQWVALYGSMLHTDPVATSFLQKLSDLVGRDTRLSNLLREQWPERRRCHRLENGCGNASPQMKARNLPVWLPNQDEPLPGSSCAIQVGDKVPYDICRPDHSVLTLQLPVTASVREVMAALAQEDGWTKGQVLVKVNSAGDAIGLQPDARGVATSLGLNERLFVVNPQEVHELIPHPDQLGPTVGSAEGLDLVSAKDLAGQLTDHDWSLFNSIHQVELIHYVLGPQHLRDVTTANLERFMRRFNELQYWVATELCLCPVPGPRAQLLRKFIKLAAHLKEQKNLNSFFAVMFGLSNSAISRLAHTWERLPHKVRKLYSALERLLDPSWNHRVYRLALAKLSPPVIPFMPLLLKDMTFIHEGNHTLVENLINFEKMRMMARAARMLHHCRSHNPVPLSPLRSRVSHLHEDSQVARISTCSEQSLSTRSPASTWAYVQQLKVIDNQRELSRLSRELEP
# Summary of the method: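 Nucleotide exchange uses 100 nM EPAC1, 250 nM RAP1B-BODIPY-GDP and 50 uM GDP, with compounds in a concentration-titration series. After 5 min at room temperature, fluorescence (480 nm ex/540 nm em) is read every 5 min for 30 min. Data are normalized to control ATA and DMSO.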
# [12] = biological target: Rap guanine nucleotide exchange factor 4 (Homo sapiens) (UniProt Q8WZA2); experiment: Confirmatory qHTS for antagonist of cAMP-regulated guanine nucleotide exchange factor 4 (EPAC2) (AID 1645885); also: nearly all actives have a fitted effect of over 25% in size; also: potency is read from the fitted curve at half-maximal effect
# Rap guanine nucleotide exchange factor 4 (Homo sapiens), sequence (Q8WZA2 whole entry, looked up): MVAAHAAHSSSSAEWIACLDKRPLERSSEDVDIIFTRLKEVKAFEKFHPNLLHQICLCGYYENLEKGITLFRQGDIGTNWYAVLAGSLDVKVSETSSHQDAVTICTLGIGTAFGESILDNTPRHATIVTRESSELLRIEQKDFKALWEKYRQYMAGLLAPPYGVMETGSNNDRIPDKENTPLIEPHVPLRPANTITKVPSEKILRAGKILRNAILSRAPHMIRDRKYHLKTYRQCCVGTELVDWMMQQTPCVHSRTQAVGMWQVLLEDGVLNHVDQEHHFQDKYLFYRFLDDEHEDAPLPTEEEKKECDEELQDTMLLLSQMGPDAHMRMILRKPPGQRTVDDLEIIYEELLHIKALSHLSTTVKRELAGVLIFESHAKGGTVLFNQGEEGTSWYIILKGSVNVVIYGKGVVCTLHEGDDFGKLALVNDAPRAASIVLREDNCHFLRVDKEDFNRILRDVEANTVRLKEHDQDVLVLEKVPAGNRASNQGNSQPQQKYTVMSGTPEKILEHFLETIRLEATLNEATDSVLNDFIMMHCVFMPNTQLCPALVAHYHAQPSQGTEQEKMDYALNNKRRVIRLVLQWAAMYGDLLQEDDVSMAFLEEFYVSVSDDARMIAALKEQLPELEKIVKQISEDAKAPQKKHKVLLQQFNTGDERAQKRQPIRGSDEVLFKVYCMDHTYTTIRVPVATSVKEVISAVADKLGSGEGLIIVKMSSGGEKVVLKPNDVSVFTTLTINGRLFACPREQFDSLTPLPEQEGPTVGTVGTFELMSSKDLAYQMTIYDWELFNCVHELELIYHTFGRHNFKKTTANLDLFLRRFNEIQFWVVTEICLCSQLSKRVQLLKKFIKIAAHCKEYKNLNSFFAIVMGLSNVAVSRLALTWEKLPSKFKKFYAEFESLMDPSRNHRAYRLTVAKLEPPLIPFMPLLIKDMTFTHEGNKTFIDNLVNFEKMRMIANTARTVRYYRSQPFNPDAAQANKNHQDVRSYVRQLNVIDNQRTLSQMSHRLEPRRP
# [13] = biological target: Rap guanine nucleotide exchange factor 3 (Homo sapiens) (UniProt O95398); experiment: Counterscreen qHTS for antagonist of cAMP-regulated guanine nucleotide exchange factor 3 (EPAC1) (AID 1645888);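 also: fluorescence loss as bound BODIPY-GDP is released from Rap1B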
# Summary of the method: (§1)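 Rap1B-BODIPY-GDP 250 nM + GDP 50 uM; cpds 7-pt, final 9.74 nM–152 uM (activator mode) or from 7.32 nM upwards (inhibitor mode); RT; FI 480/540 nm at 5 and 30 min, then ± cAMP, reread.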
# [14] = biological target: Rap guanine nucleotide exchange factor 3 (Homo sapiens) (UniProt O95398); experiment: Counterscreen qHTS for agonist of cAMP-regulated guanine nucleotide exchange factor 3 (EPAC1) (AID 1645889); also: nearly all actives have a fitted effect of over 40% in size; also: potency is read from the fitted curve at half-maximal effect
# Summary of the method: as §1
# [15] = biological target: Tumor susceptibility gene 101 protein (Homo sapiens) (UniProt Q99816); experiment: qHTS Assay for Iinhibitors of HIV-1 Budding by Blocking the Interaction of PTAP/TSG101: Hit Validation (AID 651600); also: nearly all actives have a fitted effect of over 70% in size; also: potency is read from the fitted curve at half-maximal effect
# Tumor susceptibility gene 101 protein (Homo sapiens), sequence (Q99816 whole entry, looked up, the tested form may be a part): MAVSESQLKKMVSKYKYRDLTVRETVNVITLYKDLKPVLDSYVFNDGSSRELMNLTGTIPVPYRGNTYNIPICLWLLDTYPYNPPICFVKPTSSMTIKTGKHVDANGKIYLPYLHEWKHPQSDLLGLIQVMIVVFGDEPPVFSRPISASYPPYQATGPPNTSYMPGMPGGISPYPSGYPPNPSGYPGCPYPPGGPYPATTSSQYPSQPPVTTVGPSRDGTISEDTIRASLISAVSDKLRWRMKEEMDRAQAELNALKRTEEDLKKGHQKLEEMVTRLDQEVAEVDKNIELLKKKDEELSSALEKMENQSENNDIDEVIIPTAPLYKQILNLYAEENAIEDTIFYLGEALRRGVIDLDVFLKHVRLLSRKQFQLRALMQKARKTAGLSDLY
# Summary of the method: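 FITC-PTAP peptide (50 nM final) binding to Tsg101 binding domain (10 uM final) was measured by polarization after 20 min at r.t. with compounds, in 10 mM HEPES pH 7.5 buffer with 0.15 M NaCl and 0.01% Tween 20.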
# [16] = NFAT Signaling Pathway (AID 444; active = well fitted curve in either direction with a large enough effect, not every such curve was filed as active;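 also: carbachol stimulus at about its EC50 of 1 µM final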); conditions: Jurkat NFAT-bla M1, carbachol, beta-lactamase ratio, 5 h; at 7.69 µM (top of the series) unless noted
# Summary of the method: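 Read-out: CCF4 FRET ratio (460 nm/530 nm) after 1 h RT dye loading, used for %activity and AC50 from titration series. Cells: Jurkat NFAT-β-lactamase/M1 line, treated with compound plus 1 uM carbachol for 5 h, 37 °C.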
# [17] = biological target: Guanine nucleotide-binding protein G(i) subunit alpha-1 (Homo sapiens) (UniProt P63096); experiment: qHTS Assay for Inhibitors of RGS12 GoLoco Motif Activity (Green Fluorophore) (AID 879); also: potency is read from the fitted curve at half-maximal effect
# Summary of the method: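 Fluorescence polarization assay: 50 nM Gαi1 with 10 nM FITC-labeled RGS12 GoLoco peptide in 10 mM Tris pH 7.5, 150 mM NaCl, 0.1 mM GDP, 0.05% NP40, 10 min at room temperature with compound.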
# [18] = qHTS Assay for Identification of Small Molecule Antagonists for Thrombopoietin (TPO) Signaling Pathway (AID 918); conditions: TPO-dependent cell signaling reporter, antagonist mode; also: potency is read from the fitted curve at half-maximal effect; nearly all actives have a fitted effect of over 60% in size
# Summary of the method: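 Ba/F3 (murine, hTPO-R, GPIIb-luc reporter); overnight IL-3 withdrawal; cpd + TPO 26 pM final (EC50); 24 h 37 C/5% CO2; Steadylite luminescence after 10 min RT.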
# [19] = biological target: Pyruvate kinase (Leishmania mexicana) (UniProt Q27686); experiment: qHTS Validation Assay for Inhibitors of Leishmania Mexicana Pyruvate Kinase (AID 945)
# Summary of the method: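 Pyruvate kinase activity of E451W LmPYK (0.2 nM) was followed as ATP output after 1 h at room temperature with 0.5 mM PEP and 0.1 mM ADP, detected by PKLight luminescence.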
# [20] = biological target: Pyruvate kinase PKM (Homo sapiens) (UniProt P14618); experiment: qHTS Assay for Activators of Human Muscle Pyruvate Kinase (AID 954; active = well fitted curve in the direction sought with a large enough effect, not every such curve was filed as active)
# Summary of the method: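 Reaction: 0.1 nM purified PKM2 with 0.5 mM phosphoenolpyruvate and 0.1 mM ADP, room temperature, 1 h. Readout: luciferase-based ATP luminescence after stop reagent. Activators judged against a 0.3 nM enzyme column.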
# [21] = biological target: Alpha-galactosidase A (Homo sapiens) (UniProt P06280); experiment: Counterscreen for Glucocerebrosidase Inhibitors: qHTS Assay for Human alpha-Galactosidase at pH 4.5 (AID 992)
# Summary of the method: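 Concentration-response curves (0.7 nM to 77 uM final) were modeled with the Hill equation to give AC50. Reactions: 2 nM enzyme, 80 uM fluorogenic alpha-galactoside, pH 4.5 citric acid buffer, 20 min, room temperature.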
# [22] = biological target: alpha-glucosidase (Oryza sativa, rice) (UniProt Q653V4); experiment: Counterscreen for Glucocerebrosidase Inhibitors: qHTS Assay for Rice alpha-Glucosidase at pH 5.0 (AID 997)
# Summary of the method: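 Rice alpha-glucosidase (4 nM final) with 400 uM 4-methylumbelliferyl-alpha-D-glucopyranoside in citrate buffer pH 5.0, 20 min at room temperature, stopped at pH 10; fluorescence 365/440 nm, compounds 0.7 nM–77 uM, AC50 from Hill fits.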
compound,measurement,setting,value
Clc1ccccc1NN(Cc1ccncc1)c1ccccc1Cl,"activity change, negative = inhibition",[1],-14.2%
same,Potency,[2],5.01 µM (active)
same,Potency,[3],> 46 µM
same,Potency,[4],> 9.22 µM
same,"activity change, negative = inhibition",[5],3.26% [at 11.4 µM]
same,Potency,[6],inactive
same,Potency,[7],1.58 µM (active)
same,Potency,[8],0.251 µM (active)
same,"activity change, positive = activation",[9],-76.6% [at 11.4 µM]
same,Potency,[10],1.26 µM (active)
same,Potency,[11],inactive
same,Potency,[12],16.9 µM (active)
same,Potency,[13],inactive
CC(C)CC1=NN2C(=N)/C(=C\c3coc4ccccc4c3=O)C(=O)N=C2S1,Potency,[11],inactive
same,Potency,[12],inactive
same,"activity change, negative = inhibition",[13],51.1% [at 30.8 µM]
same,Potency,[14],12.6 µM (active)
COC(=O)c1sc(S(=O)(=O)N2CCCCC2C)c(C(=O)OC)c1C (stereo not drawn),Potency,[11],inactive
same,Potency,[12],53.6 µM (active)
same,Potency,[13],inactive
same,Potency,[14],inactive
COc1ccc(C(=O)Nc2nc(-c3ccc([N+](=O)[O-])cc3)c(-c3ccc(OC)cc3)s2)cc1,Potency,[15],inactive
same,Potency,[11],inactive
same,Potency,[12],inactive
same,Potency,[13],inactive
same,Potency,[14],63.1 µM (active)
CCCCn1c(=O)[nH]c2nc3cc(N)ccc3nc2c1=O,Potency,[15],6.51 µM (active)
same,Potency,[11],inactive
same,Potency,[12],inactive
same,"activity change, negative = inhibition",[13],79.1% [at 30.8 µM]
same,Potency,[14],12.6 µM (active)
CC(C)CCN1C(=O)c2cccc3c(N)ccc(c23)C1=O,Potency,[15],16.3 µM (active)
same,Potency,[11],inactive
same,Potency,[12],inactive
same,"activity change, negative = inhibition",[13],154% [at 30.8 µM]
same,Potency,[14],12.6 µM (active)
CC(=O)[C@@]1(O)Cc2c(O)c3c(c(O)c2[C@H](O[C@H]2C[C@H](N)[C@H](O)[C@H](C)O2)C1)C(=O)c1ccccc1C3=O,"activity change, negative = inhibition",[1],-110% [at 38 µM] (active)
same,Potency,[2],20 µM (active)
same,"activity change, negative = inhibition",[16],-116% [at 38 µM] (active)
same,Potency,[5],inactive
same,Potency,[6],inactive
same,Potency,[17],0.02 µM (active)
same,Potency,[18],0.0251 µM (active)
same,outcome,[19],inactive
same,outcome,[20],inactive
same,outcome,[21],inactive
same,outcome,[22],inactive
same,Potency,[11],inactive
same,Potency,[12],inactive
same,"activity change, negative = inhibition",[13],128% [at 30.8 µM]
same,Potency,[14],12.6 µM (active)
O=C(O)c1cc(Cl)ccc1-c1ccc(/C=C/c2cc(C(F)(F)F)[nH]c(=O)n2)o1,Potency,[15],inactive
same,Potency,[11],inactive
same,Potency,[12],inactive
same,"activity change, negative = inhibition",[13],144% [at 30.8 µM]
same,Potency,[14],12.6 µM (active)
CC(=O)/C(=N\Nc1ccccc1)Sc1cccc2cccnc12,Potency,[11],inactive
same,Potency,[12],84.9 µM (active)
same,Potency,[13],inactive
O=C(NC1CCCC1)c1cccc2c1C(=O)c1ccc(N3CCCCC3)cc1S2(=O)=O,Potency,[11],inactive
same,Potency,[12],inactive
same,Potency,[13],inactive
same,Potency,[14],inactive
